Measurements: ChEMBL document CHEMBL1157539, “Thousands of chemical starting points for antimalarial lead identification” (Nature, 2010)

system: HepG2; assay: GSK_TCMDC: Percent inhibition of human HepG2 cell line. Test compounds present at 10uM.; format: functional

| SMILES | Inhibition [%] |
| --- | --- |
| O=C(Nc1ccc(Cl)cc1)c1ccc(CN2CCCN(Cc3ccccc3)CC2)cc1.O=C(O)C(F)(F)F | 46 |
| CC(Cc1ccc(CNC(=O)c2ccc(CC(C)NCCc3cccc(Cl)c3)cc2)cc1)NCCc1cccc(Cl)c1 (stereo not drawn) | 99 |
| CS(=O)(=O)O.NC1=NC(CCc2ccccc2)N(c2ccccc2)C(N)=N1 (stereo not drawn) | 1 |
| Cc1ccc(Nc2nc(N)c3ccccc3n2)cc1.Cl | 9 |
| COc1ccc2ncc(F)c(CCN3CCC(NCc4cc(C)c5c(c4)OCCO5)CC3)c2n1.Cl | 20 |
| CCc1cn(C)c2c(N3CCCC3=O)cc(C(=O)N[C@@H](Cc3ccccc3)[C@H](O)CNC3CCCCC3)cc12 | 8 |
| CCOC(=O)c1ccc(NC(=O)Nc2cccc(-c3ccc(-c4nc5cc(C(F)(F)F)ccc5[nH]4)cc3)c2)cc1 | 62 |
| Cl.OC(CNCCCCCCNCC(O)c1ccc(Cl)c(Cl)c1)c1ccc(Cl)c(Cl)c1 (stereo not drawn) | 99 |
| O=C(Nc1ccc(Cl)cc1)Nc1cccc(-c2cccc(-c3nc4ccccc4[nH]3)c2)c1 | 70 |
| CS(=O)(=O)c1cc2c(Nc3ccc(N4CCOCC4)cc3)c(C(N)=O)cnc2cc1Br.Cl | 0 |
| O=C(NCCc1ccc(Cl)c(Cl)c1)[C@@H]1CCCN1C(=O)c1ccc(O)c(-c2cccc(C(F)(F)F)c2)c1 | 0 |
| CC(=O)c1cccc(NC(=O)NC2CCN(c3ccnc(Nc4ccc(F)cc4)n3)C2)c1 (stereo not drawn) | 10 |
| COc1ccccc1NC(=O)c1cc(C(=O)c2cc(Cl)ccc2O)cn(-c2ccccc2OC)c1=O | 9 |
